This note sets out measurements from PubChem BioAssay (NCATS).

Results filed as inconclusive are left out. Where a call stands in place of a potency, no number is given. Unmarked numbers belong to inactive results. The source made the active and inactive calls. Calls come from the whole dose curve; as a rule, active = well fitted curve in the direction sought with a large enough effect; inconclusive = small, poorly fitted or top-dose-only effect, or another doubt; inactive = no such curve, though single readings can be large; an effect the other way counts as inactive or inconclusive. *1 amine or outer side, *2 acyl side, *3 side chain or, on linkers, in order; H or OH if unused. Where a SMILES comes first, the peptide text is derived from it. Bridges are numbered along the chain shown (N, C = ends). [ ]: non-standard residue; d: D form. The star is where a group is joined. ξ: configuration not given here. X10 = NC1=NCCC(C(N[*:1])C(=O)[*:2])N1; ΔAla(3-NHCONH2) = NC(=O)NC=C(N)C(=O)O; pGlu = O=C1CC[C@@H](C(=O)O)N1; ξβ3hOrn = NCCCC(N)CC(=O)*; Dap = NC[CH](N)C(=O)O

Chain of Protein phosphatase 1D (Homo sapiens) (O15297 whole entry, looked up): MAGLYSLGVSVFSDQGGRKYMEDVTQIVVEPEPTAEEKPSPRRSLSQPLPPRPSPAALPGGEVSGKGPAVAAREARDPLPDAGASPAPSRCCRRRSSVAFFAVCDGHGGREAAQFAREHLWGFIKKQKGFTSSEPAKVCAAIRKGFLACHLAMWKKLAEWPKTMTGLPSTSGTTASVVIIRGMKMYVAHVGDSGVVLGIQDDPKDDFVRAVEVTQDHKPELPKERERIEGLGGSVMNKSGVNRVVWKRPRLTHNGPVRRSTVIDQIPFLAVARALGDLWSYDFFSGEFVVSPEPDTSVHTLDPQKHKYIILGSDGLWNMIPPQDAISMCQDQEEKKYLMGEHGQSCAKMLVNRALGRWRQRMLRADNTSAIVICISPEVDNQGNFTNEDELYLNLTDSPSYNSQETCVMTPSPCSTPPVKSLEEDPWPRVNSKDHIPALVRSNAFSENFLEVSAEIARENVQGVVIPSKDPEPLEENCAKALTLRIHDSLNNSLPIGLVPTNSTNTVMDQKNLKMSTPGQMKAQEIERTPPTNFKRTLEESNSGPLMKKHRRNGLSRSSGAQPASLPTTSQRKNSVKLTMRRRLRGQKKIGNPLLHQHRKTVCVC

The target of one experiment is Protein phosphatase 1D (Homo sapiens) (UniProt O15297). The experiment can be described thus: RapidFire Mass Spectrometry qHTS Assay for Modulators of WT P53-Induced Phosphatase 1 (WIP1) (AID 1347424).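 Note: amount of dephosphorylated VEPPL-S-QETFS peptide product formed by WIP1.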 As to conditions: WIP1 dephosphorylation of phosphopeptide, RapidFire MS; series mostly up to 63 µM. Summed up:
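10 nM WIP1 + cpd, 1 h RT; + 2 uM VEPPL-pS-QETFS, 5 min RT; stop 0.5% formic acid; labelled product standard 1 uM; RapidFire MS. Buffer 50 mM Tris pH 7.5, 30 mM MgCl2, 1 mM TCEP.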
On the technique in general: Quantitative high-throughput screening tests each substance at several concentrations.
On to `C[C@H]1C[C@H](O)c2ccsc2S1(=O)=O`, for which the Potency entry is “inactive”.

Regarding `Cc1cccc(C)c1NC(=O)c1cc(S(N)(=O)=O)c(Cl)cc1O`, the Potency result was “inactive”.

Consider `N#C/C(=C1/SC[C@@H](c2ccc(Cl)cc2Cl)S1)n1ccnc1`, for which the Potency entry was “inactive”. The same measure, in the same setting: in the case of `COC(=O)C1=C(C)NC(COC(N)=O)=C(C(=O)OC(C)C)C1c1cccc(Cl)c1Cl` (stereo not drawn) it was “inactive”. The same measure, in the same setting: in the case of `CC(C)(c1ccc(O)cc1)c1ccc(O)cc1` it was “inactive”; in that of `CC(=O)OCC(=O)[C@@]1(O)[C@H](OC(C)=O)C[C@H]2[C@@H]3CCC4=CC(=O)C=C[C@]4(C)[C@@]3(F)[C@@H](O)C[C@@]21C`, “inactive”.

As to `CCNC(=O)[C@@H]1CCCN1C(=O)[C@H](CCCN=C(N)N)NC(=O)[C@H](CC(C)C)NC(=O)CNC(=O)[C@H](Cc1ccc(O)cc1)NC(=O)[C@H](CO)NC(=O)[C@H](Cc1c[nH]c2ccccc12)NC(=O)[C@H](Cc1cnc[nH]1)NC(=O)[C@@H]1CCC(=O)N1` ([pGlu]HWSYGLRP-NHEt), the Potency result is “inactive”. The same measure, in the same setting: in the case of `CC(=O)O[C@@H]1CC2C3CCc4cc(OC(=O)c5ccccc5)ccc4C3CCC2(C)[C@H]1OC(C)=O` (stereo partly drawn) it was “inactive”; in that of `CN(C)CCOC1=Cc2ccccc2Sc2ccc(Cl)cc21`, “inactive”; in that of `CCOC(=O)Cn1cccc1-c1nc(-c2ccc(OC)cc2)c(-c2ccc(OC)cc2)s1`, “inactive”. As for `CCOc1c(N2CCOCC2)cnn(C)c1=O`, the Potency entry is “inactive”. Still for that read-out and setting: in the case of `O=C(O)c1[nH]n(-c2ccc(S(=O)(=O)O)cc2)c(=O)c1N=Nc1ccc(S(=O)(=O)O)cc1` it was “inactive”; in that of `Cc1cc2nc3ccc(=[N+](C)C)cc-3sc2cc1N`, “inactive”; in that of `O=C(O)Cn1c(=O)n(Cc2ccc(Br)cc2F)c(=O)c2ccc(Cl)cc21`, “inactive”. In the case of `CCCCCC(=O)O[C@]1(C(C)=O)CC[C@H]2[C@@H]3CCC4=CC(=O)CC[C@]4(C)[C@H]3CC[C@@]21C`, the Potency entry was “inactive”.

For `N=C(N)c1ccc(OCCCOc2ccc(C(=N)N)cc2)cc1`, the Potency entry was “inactive”. Same read-out and setting: in the case of `CC(NC(CCc1ccccc1)C(=O)O)C(=O)N1C(=O)N(C)CC1C(=O)O` (stereo not drawn) it was “inactive”; in that of `COC(=O)CCCCC(CCSS/C(CCO)=C(\C)N(C=O)Cc1cnc(C)nc1N)SC(C)=O` (stereo not drawn), “inactive”. The same measure, in the same setting: in the case of `c1ccc2occc2c1` it was “inactive”; in that of `CN(C)CCOC(c1ccccc1)c1ccc(Br)cc1` (stereo not drawn), “inactive”.

A further experiment shares this target. The experiment can be described thus: Rhodamine-PBP qHTS Assay for Modulators of WT P53-Induced Phosphatase 1 (WIP1) (AID 1347425). The settings on record: recombinant WIP1, Rhodamine-PBP phosphate fluorescence, real-time; series mostly up to 57.5 µM. Summed up:
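Read-out: Rhodamine-PBP fluorescence (ex 525/em 598 nm) for released Pi, read each minute for 11 min after adding 10 uM VEPPL-pS-QETFS; signal taken as f1 minus pre-substrate f0. Enzyme 5 nM WIP1 with 1 hr room-temperature compound preincubation.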
With `O=C(CCCCC(=O)Nc1c(I)cc(I)c(C(=O)O)c1I)Nc1c(I)cc(I)c(C(=O)O)c1I`, the outcome was inactive.

Turning to `NS(=O)(=O)c1cc2c(cc1Cl)CN(C1CCCCC1)C2=O`, the result was inactive.

On to `CCCC(=O)Nc1ccc(O)c(C(C)=O)c1`, for which the result was inactive. On the same count and under the same terms, in the case of `COc1ccc2c(c1)CCCC2=O` it was “inactive”; in that of `CC(=O)N(CC(=O)N(C)C)c1ccccc1`, “inactive”. On the same count and under the same terms, in the case of `Nc1c(NC/C=C\COc2cc(CN3CCCCC3)ccn2)c(=O)c1=O` it was “inactive”; in that of `C/C(=N/NC(=O)c1ccncc1)C(=O)O`, “inactive”. Turning to `Clc1ccc2c(c1)Nc1ccccc1S2`, the outcome was inactive. In the case of `C/C(=C1\CCOC(=O)S1)N(C=O)Cc1cnc(C)nc1N`, the outcome was inactive. Still for that read-out and setting: in the case of `CCCCCCCCCCCCCCCC[N+](C)(C)Cc1ccccc1` it was “inactive”; in that of `Cc1nc(C2CCCCC2)c(-c2ccc(S(N)(=O)=O)c(F)c2)o1`, “inactive”. Turning to `O=C(O)CCCC[P+](c1ccccc1)(c1ccccc1)c1ccccc1`, the outcome was inactive. In the case of `CC(C(O)c1ccccc1)N(C)CCOC(c1ccccc1)c1ccccc1` (stereo not drawn), the result was inactive. `NCCCC(N)CC(=O)NCC1NC(=O)C(CO)NC(=O)C(N)CNC(=O)C(C2CCN=C(N)N2)NC(=O)C(=CNC(N)=O)NC1=O` (stereo not drawn) (H-[Dap]S[Dap](ξβ3hOrn)[ΔAla(3-NHCONH2)][X10]; lactam 1-C; configuration not given here): the activity change, negative = inhibition was 11.7% [at 0.575 µM]. For `Cc1nc([N+](=O)[O-])cn1-c1ccc([N+](=O)[O-])cc1`, the result was inactive. Still for that read-out and setting: in the case of `Nc1ccc(O)cc1` it was “inactive”. The same measure, in the same setting: in the case of `O=C(O)/C=C(\CC(=O)O)C(=O)O` it was “inactive”.

Tested on in another experiment: not listed separately
The experiment in a line: Primary qHTS for inhibitors of La Crosse Virus (LACV) - induced cell death in SH-SY5Y cells (AID 1508616).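 Note: top concentration of the series differs between compounds; higher means more rescue of cells from virus-induced death.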 As to conditions: SH-SY5Y LACV cytopathicity rescue, ATP luminescence, 6 d; series mostly up to 4.29 µM. Summed up:
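Protection against LACV-induced cell death is scored in SH-SY5Y cells exposed to compounds and virus (0.01 MOI) for 6 days. Data normalized to virus-infected DMSO wells and virus-free DMSO wells.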
Regarding `O=C(CCCCC(=O)Nc1c(I)cc(I)c(C(=O)O)c1I)Nc1c(I)cc(I)c(C(=O)O)c1I`, the compound was called inactive.

As to `NS(=O)(=O)c1cc2c(cc1Cl)CN(C1CCCCC1)C2=O`, the compound was classed as inactive. Same read-out and setting: in the case of `CCCC(=O)Nc1ccc(O)c(C(C)=O)c1` it was “inactive”; in that of `COc1ccc2c(c1)CCCC2=O`, “inactive”; in that of `C[C@H]1C[C@H](O)c2ccsc2S1(=O)=O`, “inactive”.

In the case of `Cc1cccc(C)c1NC(=O)c1cc(S(N)(=O)=O)c(Cl)cc1O`, the outcome was inactive. Still for that read-out and setting: in the case of `CC(=O)N(CC(=O)N(C)C)c1ccccc1` it was “inactive”; in that of `Nc1c(NC/C=C\COc2cc(CN3CCCCC3)ccn2)c(=O)c1=O`, “inactive”.

As for `C/C(=N/NC(=O)c1ccncc1)C(=O)O`, the call was inactive.

`Clc1ccc2c(c1)Nc1ccccc1S2`: the compound was called inactive. Turning to `N#C/C(=C1/SC[C@@H](c2ccc(Cl)cc2Cl)S1)n1ccnc1`, the call was inactive. The same measure, in the same setting: in the case of `COC(=O)C1=C(C)NC(COC(N)=O)=C(C(=O)OC(C)C)C1c1cccc(Cl)c1Cl` (stereo not drawn) it was “inactive”; in that of `CC(C)(c1ccc(O)cc1)c1ccc(O)cc1`, “inactive”.

With `C/C(=C1\CCOC(=O)S1)N(C=O)Cc1cnc(C)nc1N`, the outcome was inactive. On the same count and under the same terms, in the case of `CC(=O)OCC(=O)[C@@]1(O)[C@H](OC(C)=O)C[C@H]2[C@@H]3CCC4=CC(=O)C=C[C@]4(C)[C@@]3(F)[C@@H](O)C[C@@]21C` it was “inactive”.

Take `CCNC(=O)[C@@H]1CCCN1C(=O)[C@H](CCCN=C(N)N)NC(=O)[C@H](CC(C)C)NC(=O)CNC(=O)[C@H](Cc1ccc(O)cc1)NC(=O)[C@H](CO)NC(=O)[C@H](Cc1c[nH]c2ccccc12)NC(=O)[C@H](Cc1cnc[nH]1)NC(=O)[C@@H]1CCC(=O)N1` ([pGlu]HWSYGLRP-NHEt): the compound was classed as inactive. On to `CC(=O)O[C@@H]1CC2C3CCc4cc(OC(=O)c5ccccc5)ccc4C3CCC2(C)[C@H]1OC(C)=O` (stereo partly drawn), for which the call was inactive. `CN(C)CCOC1=Cc2ccccc2Sc2ccc(Cl)cc21`: the result was inactive. With `CCCCCCCCCCCCCCCC[N+](C)(C)Cc1ccccc1`, the result was inactive. The same measure, in the same setting: in the case of `CCOc1c(N2CCOCC2)cnn(C)c1=O` it was “inactive”. Same read-out and setting: in the case of `O=C(O)c1[nH]n(-c2ccc(S(=O)(=O)O)cc2)c(=O)c1N=Nc1ccc(S(=O)(=O)O)cc1` it was “inactive”; in that of `Cc1cc2nc3ccc(=[N+](C)C)cc-3sc2cc1N`, “inactive”. On the same count and under the same terms, in the case of `Cc1nc(C2CCCCC2)c(-c2ccc(S(N)(=O)=O)c(F)c2)o1` it was “inactive”; in that of `O=C(O)Cn1c(=O)n(Cc2ccc(Br)cc2F)c(=O)c2ccc(Cl)cc21`, “inactive”. Take `O=C(O)CCCC[P+](c1ccccc1)(c1ccccc1)c1ccccc1`: the compound was classed as inactive.

For `CCCCCC(=O)O[C@]1(C(C)=O)CC[C@H]2[C@@H]3CCC4=CC(=O)CC[C@]4(C)[C@H]3CC[C@@]21C`, the outcome was inactive.

Consider `CC(C(O)c1ccccc1)N(C)CCOC(c1ccccc1)c1ccccc1` (stereo not drawn), for which the call was inactive. On the same count and under the same terms, in the case of `N=C(N)c1ccc(OCCCOc2ccc(C(=N)N)cc2)cc1` it was “inactive”. On the same count and under the same terms, in the case of `CC(NC(CCc1ccccc1)C(=O)O)C(=O)N1C(=O)N(C)CC1C(=O)O` (stereo not drawn) it was “inactive”; in that of `COC(=O)CCCCC(CCSS/C(CCO)=C(\C)N(C=O)Cc1cnc(C)nc1N)SC(C)=O` (stereo not drawn), “inactive”. As for `NCCCC(N)CC(=O)NCC1NC(=O)C(CO)NC(=O)C(N)CNC(=O)C(C2CCN=C(N)N2)NC(=O)C(=CNC(N)=O)NC1=O` (stereo not drawn) (H-[Dap]S[Dap](ξβ3hOrn)[ΔAla(3-NHCONH2)][X10]; lactam 1-C; configuration not given here), the activity change is 8.73% [at 0.0343 µM]. As to `Cc1nc([N+](=O)[O-])cn1-c1ccc([N+](=O)[O-])cc1`, the outcome was inactive.

`Nc1ccc(O)cc1`: the outcome was inactive. With `c1ccc2occc2c1`, the call was inactive. The same measure, in the same setting: in the case of `CN(C)CCOC(c1ccccc1)c1ccc(Br)cc1` (stereo not drawn) it was “inactive”; in that of `O=C(O)/C=C(\CC(=O)O)C(=O)O`, “inactive”.
